{
  "source": "PubChem BioAssay (Tox21)",
  "note": "A number with no mark means an inactive call. Activity calls are given as the source filed them. Calls come from the whole dose curve; as a rule, active = well fitted curve in the direction sought with a large enough effect in the repeat runs; inconclusive = weak or mixed curves; inactive = flat fitted curve, though single readings scatter. % is set by controls: 0 for no effect and ±100 for the full control effect.",
  "data": [
    {"experiment": "qHTS assay to test for compound auto fluorescence at 590 nm (red) in HepG2 cell free culture (AID 720684)", "details": "cell-free medium autofluorescence, red 540/590 nm; series mostly up to 91.3 µM", "from_the_text": "U.S. Tox21 Program National Center for Advancing Translational Sciences [NCATS] NIH Chemical Genomics Center [NCGC] U.S. Environmental Protection Agency [EPA] National Institutes of Environmental Health Sciences [NIEHS] National Toxicology Program [NTP] U.S. Food and Drug Administration [FDA] Tox21 Assay Overview: Compound auto fluorescence often interferes with screening of the compound library against various biological targets and signaling pathways. Some of these compounds may have fluorophoric properties. Such properties may interfere with the assay outputs resulting in false positives and/or negatives. To decrease such complications and ensure the compound activities are relevant in terms of biological response, the Tox21 10K compound library was screened for auto fluorescence. From the fluorophores used as reporter signals in our screening assays, the auto fluorescence equivalencies of compounds against three fluorophores have been evaluated: Triamterene, Fluorescein and Rose Bengal sodium for blue, green and red fluorescence, respectively. The fluorescence intensities were measured using Excitation/Emission wavelengths at 405/460nm, 485/535nm and 540/590nm for blue, green and red labels, respectively. This assay includes the red fluorescence data.\nTox21 Assay Protocol Summary: 5 uL of culture medium (MEM containing 10% FBS) per well was dispensed into black wall/clear bottom 1536-well plates using a Multidrop Combi Dispenser (ThermoFisher Scientific, Waltham, MA). After 23 nL compound or DMSO vehicle was transferred into assay plate by a pintool work station (Kalypsys, San Diego, CA), fluorescence intensities in the assay plates were measured by an Envision (PerkinElmer, Shelton, CT) plate reader using three labels for measuring blue, green and red fluorescence at […] 460, 535 and 590nm respectively.", "values": [
      {"smiles": "CCCCCCCCn1sccc1=O", "outcome": "inactive"},
      {"smiles": "O=C(O)C(Cl)(Cl)Br", "outcome": "inactive"},
      {"smiles": "CCOP(=S)(OCC)Oc1ccc(S(C)=O)cc1", "note": "(stereo not given)", "outcome": "inactive"},
      {"smiles": "[Cl-].[Cl-].[Hg+2]", "outcome": "inactive"},
      {"smiles": "CCOP(=S)(S)OCC", "outcome": "inactive"},
      {"smiles": "CC(C)(C)c1ccc(CCOc2ncnc3ccccc23)cc1", "outcome": "inactive"},
      {"smiles": "SCc1ccccc1", "outcome": "inactive"},
      {"smiles": "O=C(O)C(F)(F)C(F)(F)C(F)(F)C(F)(F)C(F)(F)C(F)(F)C(F)(F)C(F)(F)F", "outcome": "inactive"},
      {"smiles": "NCCc1cc(O)c(O)cc1O", "outcome": "inactive"},
      {"smiles": "C1CCNCC1", "outcome": "inactive"},
      {"smiles": "CCCCCl", "outcome": "inactive"},
      {"smiles": "O=C(NC(=O)c1cc(F)c(F)cc1Cl)Nc1cc(F)ccc1N1CCC(C(=O)O)CC1", "outcome": "inactive"},
      {"smiles": "CCCCCCCCCCCCN=C(N)N", "fluorescence, % of Rose Bengal": "0.0947% [at 3.72 µM]"},
      {"smiles": "O=[N+]([O-])O[C@H]1CO[C@H]2[C@@H]1OC[C@H]2O[N+](=O)[O-]", "outcome": "inactive"},
      {"smiles": "Nc1cccc2ccccc12", "outcome": "inactive"},
      {"smiles": "FC(Cl)(Cl)C(F)(Cl)Cl", "outcome": "inactive"},
      {"smiles": "CN1CC[C@]23c4c5ccc(O)c4O[C@H]2[C@@H](O)C=C[C@H]3[C@H]1C5", "outcome": "inactive"},
      {"smiles": "O=C(O)c1cc(Cl)ccc1Cl", "outcome": "inactive"},
      {"smiles": "O=C([O-])c1ccccn1.O=C([O-])c1ccccn1.O=C([O-])c1ccccn1.[Cr+3]", "outcome": "inactive"},
      {"smiles": "C[N+](C)(C)CCOC(=O)C(O)(c1ccccc1)c1ccccc1", "outcome": "inactive"},
      {"smiles": "CN(C)N", "outcome": "inactive"},
      {"smiles": "Oc1cccc(Cl)c1", "outcome": "inactive"},
      {"smiles": "Nc1cc(Cl)cc(C(=O)O)c1Cl", "outcome": "inactive"},
      {"smiles": "Cc1nc(N(C)C)nc(OC(=O)N(C)C)c1C", "outcome": "inactive"},
      {"smiles": "COC1=CC(=O)O[C@@H](/C=C/c2ccc3c(c2)OCO3)C1", "outcome": "inactive"},
      {"smiles": "O=C(O)C(O)C(O)C(=O)O", "note": "(stereo not given)", "outcome": "inactive"},
      {"smiles": "Nc1c(Br)cc(Br)c2c1C(=O)c1ccccc1C2=O", "fluorescence, % of Rose Bengal": "-0.122% [at 18.6 µM]"},
      {"smiles": "CCNC(=O)NC(=O)/C(C#N)=N/OC", "outcome": "inactive"},
      {"smiles": "CCCBr", "outcome": "inactive"},
      {"smiles": "OCCSSCCO", "outcome": "inactive"},
      {"smiles": "CCCCOC(=O)CCC(=O)OCCCC", "outcome": "inactive"},
      {"smiles": "C=CCOCC1CO1", "note": "(stereo not given)", "outcome": "inactive"},
      {"smiles": "CCCCNC(=O)OCC#CI", "outcome": "inactive"},
      {"smiles": "CC(C)C1(C)N=C(c2ncccc2C(=O)O)NC1=O", "note": "(stereo not given)", "outcome": "inactive"},
      {"smiles": "O=C(Cl)OCCOCCOC(=O)Cl", "outcome": "inactive"},
      {"smiles": "C=CC(C)(CCC=C(C)C)OC(=O)c1ccccc1N", "note": "(stereo not given)", "outcome": "inactive"},
      {"smiles": "C[N+]1(CCF)[C@@H]2CC[C@H]1CC(OC(=O)C(O)(c1ccccc1)c1ccccc1)C2", "note": "(stereo not given in full)", "outcome": "inactive"},
      {"smiles": "COc1ccc(C(=O)c2c(C)n(CCN3CCOCC3)c3ccccc23)cc1", "outcome": "inactive"},
      {"smiles": "COC1CC(=C(c2cccs2)c2cccs2)C[N+](C)(C)C1", "note": "(stereo not given)", "outcome": "inactive"},
      {"smiles": "O=C(O)C(F)(F)C(F)(F)C(F)(F)C(F)(F)C(F)(F)F", "outcome": "inactive"}
    ]}
  ]
}
